Usually AC50 stands for the concentration giving half of the maximal activity seen.

The text below walks through data of PubChem BioAssay (EPA / NIEHS).

Each structure is given as a SMILES string. Records with an inconclusive call do not appear. Active and inactive are the calls of the source. The calls were made as follows: active = hit-call score of the fitted dose curve at least 0.9, where 1 is the maximum; inconclusive = response in the unintended direction; inactive = score below 0.9.

Assay [1] is described as follows: TOX21_p53_BLA_p2_viability: Viability Assessment in the Tox21 HCT-116 p53 Agonism Beta-lactamase Assay, Phase 2 (AID 2283591).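 Also: actives lower the ATP signal meaning cytotoxicity.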 Put shortly:
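HCT116 p53-bla cells, 4000/well, dosed after 5 h plating (217-fold dilution of DMSO stocks) and incubated 16 h at 37C. Viability taken as cellular ATP by CellTiter-Glo luminescence after 30 min RT; signal loss marks cytotoxicity.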

Assay [2] addresses Cellular tumor antigen p53 (Homo sapiens) (UniProt P04637). Briefly: TOX21_p53_BLA_p2_ratio: Tox21 HCT-116 p53 Agonism Beta-lactamase Assay, Ratio, Phase 2 (AID 2283592). In a few lines: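 An inducible beta-lactamase reporter in HCT116 cells signals p53 pathway activation. After 16 h chemical exposure at 37C, cells load CCF4-AM substrate for 2 h at room temperature; activity is the cleaved/uncleaved emission ratio relative to DMSO.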

The nature of assay [3]: TOX21_p53_BLA_p3_viability: Viability Assessment in the Tox21 HCT-116 p53 Agonism Beta-lactamase Assay, Phase 3 (AID 2283593).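 Also: cells exposed to compound for 16 h before reading.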 In a few lines:
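HCT116 cells, 4000/well, dosed 5 h after plating by pin transfer (217-fold dilution from DMSO stock) and incubated 16 h at 37C, 5% CO2. Viability read as ATP luminescence with CellTiter-Glo after 30 min at room temperature.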

The target of assay [4] is Cellular tumor antigen p53 (Homo sapiens) (UniProt P04637). Nature of the assay: TOX21_p53_BLA_p3_ratio: Tox21 HCT-116 p53 Agonism Beta-lactamase Assay, Ratio, Phase 3 (AID 2283596). Put shortly: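 HCT116 p53-bla cells (4000/well) given compound in DMSO (217-fold dilution) after 5 h, incubated 16 h at 37C. CCF4-AM substrate 2 h at room temperature; 460/530 nm emission ratio, gain fitted against DMSO.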

Assay [5] shares this target. Nature of the assay: TOX21_p53_BLA_p5_ratio: Tox21 HCT-116 p53 Agonism Beta-lactamase Assay, Ratio, Phase 5 (AID 2283599). Put shortly:
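HCT-116 p53-bla cells (4000/well) plated 5 h, dosed with compound (217-fold DMSO dilution) for 16 h at 37 C; CCF4-AM substrate 2 h at room temperature. Activity is the 460/530 nm emission ratio (405 nm excitation), fitted in gain-of-signal direction versus DMSO.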

Assay [6] in a line: TOX21_p53_BLA_p5_viability: Viability Assessment in the Tox21 HCT-116 p53 Agonism Beta-lactamase Assay, Phase 5 (AID 2283600). In a few lines:
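Counter-readout for cytotoxicity: ATP-dependent luminescence from CellTiter-Glo, read in the beta-lactamase wells after 30 min at RT, following a 16 h compound exposure at 37C.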

For assay [7], the target named is Cellular tumor antigen p53 (Homo sapiens) (UniProt P04637). Nature of the assay: TOX21_p53_BLA_p4_ratio: Tox21 HCT-116 p53 Agonism Beta-lactamase Assay, Ratio, Phase 4 (AID 2283601). Put shortly: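 HCT-116 p53 beta-lactamase reporter cells (4000/well) preincubated 5 h, then compound (217-fold dilution of DMSO stock) for 16 h at 37C. CCF4-AM substrate added 2 h at room temperature; 460/530 nm emission ratio fitted upward versus DMSO.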

A short description of assay [8]: ACEA_ER_AUC_viability: ACEA Biosciences xCELLigence Real-Time Cell Analysis on Estrogen Receptor Agonism for Viability (AID 2283782).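 Also: continuous compound exposure with impedance area under curve over 80 h; hit means loss of impedance signal meaning reduced cell growth or viability.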 In a few lines:
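T47D cells preconditioned in phenol red-free RPMI with charcoal-stripped FBS, then dosed with 8-point 1:4 series from 100 uM (up to 0.5% DMSO). Impedance monitored up to ~80 h; area-under-curve loss versus DMSO taken as viability.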

In the next assay the target is THRA (gene 7067) (UniProt P10827). Nature of the assay: TOX21_TRA_COA_Antagonist_Followup_ratio: Tox21 Thyroid Hormone Receptor alpha Antagonism through Coactivator Recruitment Follow-Up Assay, Ratio (AID 2283953). In a few lines:
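This follow-up to the GH3 luciferase screen checks specificity in a cell-free format. It measures SRC-2 coactivator peptide binding to TRα LBD by TR-FRET and scores loss of ratio signal relative to DMSO.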

The nature of assay [9]: TOX21_TRB_BLA_Antagonist_Followup_viability: Viability Assessment in the Tox21 Thyroid Hormone Receptor beta Antagonism Beta-lactamase (BLA) Follow-Up Assay (AID 2283961). Put shortly: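 Cytotoxicity is measured in parallel with the antagonist-mode TRβ beta-lactamase screen, using ATP-coupled luciferase luminescence. Engineered HEK293T cells are treated for 18 h with 11-point compound series in triplicate.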

The nature of assay [10]: TOX21_TR_RXR_BLA_Antagonist_Followup_viability: Viability Assessment in the Tox21 Thyroid Hormone Receptor beta Retinoid X Receptor alpha (RXRa) Antagonism Beta-lactamase (BLA) Follow-Up Assay (AID 2283979). Put shortly: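 RXRa-bla HEK293T cells (2,500/well, phenol red-free DMEM, 2% charcoal-stripped FBS) were attached 5 h, then exposed to compounds at 11 concentrations in triplicate for 16 h at 37C. Viability measured by CellTiter-Glo ATP luminescence, bidirectional fitting versus DMSO.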

Sequence of Cellular tumor antigen p53 (Homo sapiens) (P04637 whole entry, looked up): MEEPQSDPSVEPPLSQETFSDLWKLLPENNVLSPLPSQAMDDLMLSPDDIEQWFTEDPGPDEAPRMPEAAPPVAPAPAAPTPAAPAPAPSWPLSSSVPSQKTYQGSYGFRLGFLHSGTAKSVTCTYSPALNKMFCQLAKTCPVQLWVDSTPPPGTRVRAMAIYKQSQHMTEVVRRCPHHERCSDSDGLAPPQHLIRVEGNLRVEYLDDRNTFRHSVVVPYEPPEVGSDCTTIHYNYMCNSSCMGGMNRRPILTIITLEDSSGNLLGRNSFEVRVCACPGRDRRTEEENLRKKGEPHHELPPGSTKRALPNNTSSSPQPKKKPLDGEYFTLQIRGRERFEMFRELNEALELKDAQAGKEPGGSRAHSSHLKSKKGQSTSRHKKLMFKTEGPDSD
Sequence of THRA (gene 7067) (P10827 whole entry, looked up, the tested form may be a part): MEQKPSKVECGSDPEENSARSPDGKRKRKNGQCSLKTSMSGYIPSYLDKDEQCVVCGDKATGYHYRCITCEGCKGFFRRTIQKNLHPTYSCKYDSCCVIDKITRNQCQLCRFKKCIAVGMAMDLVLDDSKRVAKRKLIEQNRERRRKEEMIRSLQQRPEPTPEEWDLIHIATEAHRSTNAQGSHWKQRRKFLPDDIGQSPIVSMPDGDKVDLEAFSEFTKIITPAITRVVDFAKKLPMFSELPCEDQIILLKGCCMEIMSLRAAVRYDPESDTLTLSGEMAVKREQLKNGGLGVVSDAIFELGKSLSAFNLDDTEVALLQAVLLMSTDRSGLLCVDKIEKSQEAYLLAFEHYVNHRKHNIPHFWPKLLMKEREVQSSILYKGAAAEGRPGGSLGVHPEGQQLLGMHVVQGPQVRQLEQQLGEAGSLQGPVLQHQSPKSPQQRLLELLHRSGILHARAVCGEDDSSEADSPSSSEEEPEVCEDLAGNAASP

In the case of `N=C(N)n1cccn1`, the outcome in [1], in [2], in assay [3], in [4], in assay [5] and in [6] was inactive. Besides, the result in [7] was inactive.

Regarding `C=CC(=O)CCCCC`, the compound was called inactive in assay [1], in [2], in [3], in assay [4], in assay [5] and in assay [6]. Moreover, in assay [7], the result was inactive.

Turning to `O=[N+]([O-])c1cc(C2CCCCC2)c(O)c([N+](=O)[O-])c1`, the outcome in assay [1], in assay [3], in [5], in assay [6] and in assay [7] was inactive. Besides, the AC50 in assay [2] is 1.77 µM (active); in [4], 0.902 µM (active).

As to `CCCOC(=O)c1ccccc1`, the result in assay [1], in assay [2], in assay [3], in assay [4], in [5] and in assay [6] was inactive. Also, the outcome in [7] was inactive.

Consider `C=C1c2cccc(O)c2C(O)=C2C(=O)[C@]3(O)C(O)=C(C(N)=O)C(=O)[C@@H](N(C)C)[C@@H]3[C@@H](O)[C@H]12`, for which the outcome in [1], in assay [2], in [3], in assay [4], in assay [5] and in assay [6] was inactive. The result in assay [7] was inactive.

As for `C1CCC(C(CC2CCCCN2)C2CCCCC2)CC1` (stereo unspecified), the AC50 was 18.2 µM (active) in assay [1]; 26.5 µM (active) in [2]; 33.3 µM (active) in assay [3]; 43.1 µM (active) in assay [4]; 43.7 µM (active) in assay [5]; 34 µM (active) in [6]. Moreover, the AC50 in [7] was 20.5 µM (active).

Consider `NC[C@@H]1CC[C@@H](N)[C@@H](O[C@H]2[C@H](O)[C@@H](O[C@H]3O[C@H](CO)[C@@H](O)[C@H](N)[C@H]3O)[C@H](N)C[C@@H]2N)O1`, for which the compound was classed as inactive in assay [1], in assay [2], in assay [3], in assay [4], in assay [5] and in assay [6]. In assay [7], the outcome was inactive.

`CCc1ccc(S(=O)(=O)O)cc1`: the compound was classed as inactive in [1], in assay [2], in assay [3], in assay [4], in assay [5] and in assay [6]. In addition, the result in assay [7] was inactive.

Regarding `CC(C)C[P+](C)(CC(C)C)CC(C)C`, the result in assay [1], in assay [2], in assay [3], in [4], in assay [5] and in assay [6] was inactive. The result in assay [7] was inactive.

As for `CCOC(=O)Cn1cccc1-c1nc(-c2ccc(OC)cc2)c(-c2ccc(OC)cc2)s1`, the call in assay [1], in [2], in assay [3], in assay [5], in [6] and in [7] was inactive. Also, the AC50 in [4] was 40.9 µM (active).

As for `COc1ccc(-c2ccc3cc(C(=O)O)ccc3c2)cc1C12CC3CC(CC(C3)C1)C2`, the outcome in assay [1], in assay [2], in assay [6] and in assay [7] was inactive. Moreover, the AC50 is 3.62 µM (active) in assay [3], 2.12 µM (active) in assay [4] and 6.67 µM (active) in assay [5].

Turning to `O=C(O)c1cccc(C(=O)O)c1C(=O)O`, the outcome in assay [1], in assay [2], in [3], in assay [4], in assay [5] and in assay [6] was inactive. Moreover, the result in [7] was inactive.

Regarding `CC(=C\c1ccccc1)/C=C1/SC(=S)N(CC(=O)O)C1=O`, the compound was called inactive in [1], in [2], in assay [3], in assay [4], in assay [5] and in assay [6]. Moreover, the outcome in [7] was inactive.

As to `Clc1ccc2cc3ccccc3cc2c1`, the result in [1], in [2], in [3], in assay [4], in [5] and in [6] was inactive.

Take `CCCCCCCCCCCCCCCC(=O)OCC(COC(=O)CCCCCCCCCCCCCCC)OC(=O)CCCCCCCCCCCCCCC`: the compound was classed as inactive in assay [1], in [2], in assay [3], in assay [4], in assay [5] and in [6]. Further, the result in assay [7] was inactive.

Turning to `CC(C)(C)CC(=O)OCC(=O)[C@@]12OC(C)(C)O[C@@H]1C[C@H]1[C@@H]3CCC4=CC(=O)C=C[C@]4(C)[C@@]3(F)[C@@H](O)C[C@@]12C`, the outcome in assay [1], in assay [2], in assay [3], in assay [4], in [5] and in assay [6] was inactive. In addition, the outcome in assay [7] was inactive.

Take `C=CC(C)(O)CC/C=C(\C)CCC=C(C)C` (stereo unspecified): the compound was called inactive in assay [1], in assay [2], in [3], in assay [4], in assay [5] and in assay [6]. The outcome in [7] was inactive.

As for `CC(=O)OC1CCC(C(C)(C)C)CC1` (stereo unspecified), the call in assay [1], in [2], in [3], in [4], in assay [5] and in [7] was inactive.

In the case of `COC1=C(C(=O)O)N2C(=O)[C@@H](NC(=O)[C@H](N)C3=CCC=CC3)[C@H]2SC1`, the call in [1], in assay [2], in assay [3], in [4], in assay [5] and in assay [7] was inactive.

As to `CCCCCCCC/C=C/CCCOC(C)=O`, the compound was classed as inactive in assay [1], in [2], in [3], in assay [4], in [5] and in assay [6]. The result in assay [7] and in [8] was inactive.

As for `CCCCCCCCCCCCCCCC(=O)OC(C)C`, the compound was called inactive in [1], in assay [2], in assay [3], in [4], in [5] and in [7].

`O=C1c2ccccc2C(=O)c2cc(O)ccc21`: the outcome in assay [1], in assay [3], in assay [4] and in assay [5] was inactive. Moreover, the values for the AC50 in assay [2] and in assay [7] were 37.8 µM (active) and 42.5 µM (active), respectively.

As for `CC(=O)N[C@@H](CS)C(=O)O`, the result in assay [1], in assay [2], in assay [3], in [4], in assay [5] and in [7] was inactive.

Consider `CCC1(CO)COCOC1`, for which the outcome in assay [1], in [2], in assay [3], in assay [4], in [5] and in assay [7] was inactive.

Regarding `CC1(C)S[C@@H]2[C@H](NC(=O)C(N)c3ccccc3)C(=O)N2[C@H]1C(=O)OC1OC(=O)c2ccccc21` (stereo partly specified), the outcome in assay [1], in assay [2], in assay [3], in assay [4], in [5] and in [7] was inactive. The outcome (with THRA (gene 7067); in [9]; in assay [10]) was inactive.

Consider `NCCC(O)(P(=O)(O)O)P(=O)(O)O`, for which the result in assay [1], in [2], in assay [3], in assay [4], in assay [5] and in assay [7] was inactive.

As to `[O]=[Zr]`, the call in assay [1], in assay [2], in [3], in assay [4] and in assay [6] was inactive.

As to `COc1ccc(C(=O)Nc2ccccc2)cc1[N+](=O)[O-]`, the call in [1], in assay [2], in assay [3], in assay [4], in assay [5] and in [7] was inactive.

Regarding `Cc1cc(O)c2ccccc2c1O`, the compound was called inactive in assay [1], in [2], in assay [3], in assay [4], in [5] and in [7].

For the compound `CCN(CC)c1ccc(N)cc1`, the compound was classed as inactive in assay [1], in assay [3], in assay [5] and in assay [6]. The half-maximal activity concentration (AC50) was 31.2 µM (active) in assay [2], 69.7 µM (active) in assay [4] and 73.4 µM (active) in assay [7].
